The text below walks through data of the antibiotic and cytotoxicity screens of Wong et al. (2023).

In all, about 39,000 compounds went through this assay and about 3,300 (8.5%) were called active. Many of the other results were omitted from the sample, so actives are more common in it than they were.

The assay has as its system HepG2. The assay can be described thus: cytotoxicity call (relative viability < 0.9). The conditions noted are these: 10 µM.
Turning to `C=CCNC(=O)C(=O)NC[C@H]1OCCCN1S(=O)(=O)c1ccccc1`, the cytotoxicity call was “inactive”. Regarding `COCC(=O)N(C)C[C@@H]1Oc2cc(C#C[C@@H](C)O)ccc2S(=O)(=O)N([C@H](C)CO)C[C@@H]1C`, the cytotoxicity call was “inactive”. To `CN1CCN([C@H](CNC(=O)C(=O)NCCN2CCOCC2)c2ccc(N(C)C)cc2)CC1` belongs “inactive”; to `CCNC(=O)C[C@H]1CC[C@H]2[C@@H](COC[C@H](O)CN2C(=O)Nc2c(C)noc2C)O1`, “inactive”. With `Cc1ccc(S(=O)(=O)NCC[C@@H]2CC[C@H](NS(=O)(=O)c3ccccc3Cl)[C@@H](CO)O2)cc1`, the cytotoxicity call is “inactive”. For `C[C@@H]1CN([C@@H](C)CO)C(=O)Cc2cc(NC(=O)Nc3ccc(C(F)(F)F)cc3)ccc2O[C@@H]1CN(C)Cc1ccc(C(F)(F)F)cc1` the value was “active”; for `CC(C)NC(=O)Cn1ccc([N+](=O)[O-])n1`, “inactive”; for `CNC(=O)[C@@H](c1ccccc1)N1CCc2cc(OC)c(OC)cc2[C@@H]1CCc1ccc(C(F)(F)F)cc1`, “inactive”. Turning to `C[C@@H]1CCCCO[C@@H](CN(C)CC2CCCCC2)[C@@H](C)CN([C@H](C)CO)C(=O)c2cc(NS(=O)(=O)c3ccc(F)cc3)ccc2O1`, the cytotoxicity call is “active”. To `COc1ccc(S(=O)(=O)Nc2ccc3c(c2)C(=O)N([C@H](C)CO)C[C@H](C)[C@@H](CN(C)Cc2ccc(C(F)(F)F)cc2)OCCCC[C@@H](C)O3)cc1` belongs “inactive”; to `COC[C@H](C)N1C[C@H](C)[C@@H](CN(C)Cc2ccc(Oc3ccccc3)cc2)Oc2c(NC(=O)c3ccncc3)cccc2C1=O`, “active”; to `C[C@@H]1CN([C@H](C)CO)C(=O)c2c(c3ccccc3n2C)-c2ccccc2CO[C@H]1CN(C)C(=O)CCC(F)(F)F`, “inactive”.

`O=C(O)CN(CCc1ccccc1)CC(=O)O`: the cytotoxicity call is “inactive”. On to `C[C@@H]1CCCCO[C@H](CN(C)S(=O)(=O)c2ccccc2)[C@@H](C)CN([C@H](C)CO)C(=O)c2cc(NC(=O)NC3CCCCC3)ccc2O1`, for which the cytotoxicity call was “inactive”. For `COc1ccc(NC(=O)Nc2cccc3c2O[C@H](CN(C)S(=O)(=O)c2cn(C)cn2)[C@H](C)CN([C@@H](C)CO)C3=O)cc1` the value was “inactive”; for `C[C@H](CO)N1C[C@H](C)[C@H](CN(C)C(=O)Nc2ccc3c(c2)OCO3)OCCCC[C@H](C)Oc2ccc(NC(=O)Nc3ccccc3)cc2C1=O`, “inactive”; for `NC(CC(=O)O)C(=O)O` (centres undefined), “inactive”. `C[C@@H]1CCCCO[C@H](CN(C)C(=O)Nc2ccc(F)cc2)[C@@H](C)CN([C@H](C)CO)C(=O)c2cc(NC(=O)c3ccncc3)ccc2O1`: the cytotoxicity call was “inactive”.

For `C[C@@H]1CCCCO[C@H](CN(C)Cc2ccc(C(F)(F)F)cc2)[C@@H](C)CN([C@@H](C)CO)C(=O)c2cc(NC(=O)Nc3ccc4c(c3)OCO4)ccc2O1`, the cytotoxicity call was “active”. With `Cc1cn(CCC#N)c2ccccc12`, the cytotoxicity call is “inactive”. For `Clc1ccc(C(c2ccc(Cl)cc2)[n+]2ccn(C[C@@H](OCc3ccc(Cl)cc3Cl)c3ccc(Cl)cc3Cl)c2)cc1` the value was “active”. As for `C[C@@H]1CN([C@@H](C)CO)C(=O)c2cc(NC(=O)Nc3ccc(C(F)(F)F)cc3)ccc2O[C@@H](C)CCCCO[C@@H]1CN(C)C`, the cytotoxicity call was “inactive”. `C[C@H]1CN([C@@H](C)CO)C(=O)c2cc(NC(=O)CCN3CCOCC3)ccc2O[C@@H]1CN(C)C(=O)NC1CCCCC1`: the cytotoxicity call is “inactive”. As for `COc1ccc(S(=O)(=O)Nc2ccc3c(c2)C(=O)N([C@@H](C)CO)C[C@@H](C)[C@@H](CN(C)CC2CCCCC2)OCCCC[C@H](C)O3)cc1`, the cytotoxicity call is “active”. For `COc1ccccc1S(=O)(=O)N[C@H]1C=C[C@H](CC(=O)N2CCN(C)CC2)O[C@H]1CO` the value was “inactive”. On to `Cc1ccc(S(=O)(=O)N(C)C[C@@H]2Oc3ncc(C#Cc4ccc(F)cc4)cc3C(=O)N([C@H](C)CO)C[C@@H]2C)cc1`, for which the cytotoxicity call was “inactive”.

As for `COc1cc(OC)c(S(=O)(=O)N(C)Cc2ccccc2)cc1S(=O)(=O)N(C)Cc1ccccc1`, the cytotoxicity call is “inactive”. In the case of `CN(C)c1ccsc1C(=O)NN`, the cytotoxicity call was “inactive”.

Turning to `C[C@@H]1CCCCO[C@H](CN(C)Cc2ccc(C(=O)O)cc2)[C@H](C)CN([C@@H](C)CO)C(=O)c2cc(NC(=O)Nc3ccccc3)ccc2O1`, the cytotoxicity call was “inactive”. To `Cc1ccc(S(=O)(=O)N(C)C[C@H]2Oc3c(NS(C)(=O)=O)cccc3C(=O)N([C@@H](C)CO)C[C@@H]2C)cc1` belongs “inactive”. For `C[C@@H]1CN([C@@H](C)CO)C(=O)c2cccc(NC(=O)C3CCCCC3)c2O[C@@H]1CN(C)C(=O)Nc1ccc(C(F)(F)F)cc1`, the cytotoxicity call was “inactive”. With `Cc1ccc(S(=O)(=O)N(C)C[C@H]2OCCCC[C@H](C)Oc3ccc(NC(=O)C4CCCCC4)cc3C(=O)N([C@@H](C)CO)C[C@H]2C)cc1`, the cytotoxicity call is “inactive”. On to `CN(C)CCN1C[C@@H]2CN(C(=O)[C@H]3CCOC3)C[C@H]2C1=O`, for which the cytotoxicity call was “inactive”.

Take `O=C(CCn1ccc(=O)[nH]c1=O)Nc1ccc2c(c1)NC(=O)CO2`: the cytotoxicity call was “inactive”. For the compound `C[C@H]1CN([C@@H](C)CO)C(=O)c2cccc(NS(=O)(=O)c3ccc(Cl)cc3)c2O[C@H]1CN(C)Cc1ccc(-c2ccccc2)cc1`, the cytotoxicity call is “inactive”. For `Cc1c(NC(=O)c2cc3c(s2)CCCC3)cccc1-c1cn(C)c(=O)c(Nc2ccc([C@H]3C(=O)N(C)CCN3C)cc2)n1`, the cytotoxicity call was “inactive”. For the compound `COC(=O)[C@@H](N)CS[C@H]1CCCCO1`, the cytotoxicity call was “inactive”. For `O=C(CCCCCCC(=O)Nc1ccccc1O)N/N=C/[C@H](O)[C@@H](O)[C@H](O)CO` the value was “inactive”; for `COc1ccc(S(=O)(=O)N(C)C[C@@H]2Oc3ccc(NC(=O)Nc4cccc5c4CCCC5)cc3CC(=O)N([C@@H](C)CO)C[C@@H]2C)cc1Cl`, “inactive”; for `C[C@@H]1CN([C@@H](C)CO)C(=O)c2cc(NC(=O)CCC(F)(F)F)ccc2O[C@@H](C)CCCCO[C@H]1CN(C)C(=O)Nc1ccc(C(F)(F)F)cc1`, “inactive”. To `CC(C)NC(=O)N(C)C[C@H]1Oc2ccc(NC(=O)Cc3ccccc3)cc2C(=O)N([C@H](C)CO)C[C@H]1C` belongs “inactive”. For `C[C@@H]1CN([C@@H](C)CO)C(=O)c2cccc(NC(=O)Nc3ccc(F)cc3)c2O[C@H]1CN(C)Cc1ccc(C(F)(F)F)cc1` the value was “inactive”.

As for `NCCC(=O)N1c2ccccc2Sc2ccccc21`, the cytotoxicity call was “inactive”. In the case of `CNCCC=C1c2ccccc2CCc2ccccc21.Cl`, the cytotoxicity call was “active”. For `COC(=O)[C@@H]1N2C(=O)[C@@H](N3CC4=C[C@@H](C5CC5)n5c(=O)n(C)c(=O)n5[C@@H]4[C@@H]3[C@@H](O)Cc3ccccc3)[C@H]2SC1(C)C` the value was “inactive”. On to `COc1cc(F)c(F)c(Nc2ccc(I)cc2F)c1NS(=O)(=O)C1(C[C@H](O)CO)CC1`, for which the cytotoxicity call is “inactive”. To `CC(C)CC#Cc1cnc2c(c1)C(=O)N([C@@H](C)CO)C[C@H](C)[C@@H](CN(C)C(=O)CN1CCOCC1)O2` belongs “inactive”; to `C[C@@H]1CCCCO[C@@H](CN(C)S(=O)(=O)c2ccc(Cl)cc2)[C@@H](C)CN([C@@H](C)CO)C(=O)c2cc(NC(=O)Nc3ccc(C(F)(F)F)cc3)ccc2O1`, “inactive”; to `C[C@H](CO)N1C[C@H](C)[C@H](CN(C)S(=O)(=O)c2ccccc2)Oc2c(NS(C)(=O)=O)cccc2C1=O`, “inactive”. For `C[C@H](CO)N1C[C@H](C)[C@H](CN(C)Cc2ccccc2)Oc2ccc(NC(=O)Nc3ccc(C(F)(F)F)cc3)cc2C1=O` the value was “active”; for `C[C@@H]1CN([C@@H](C)CO)C(=O)c2cc(NC(=O)Nc3cccc4ccccc34)ccc2O[C@@H](C)CCCCO[C@@H]1CN(C)S(=O)(=O)c1ccc(Cl)cc1`, “inactive”; for `C[C@H]1CN([C@@H](C)CO)C(=O)c2cc(NS(=O)(=O)c3cn(C)cn3)ccc2O[C@H]1CN(C)S(=O)(=O)c1cn(C)cn1`, “inactive”. With `Cc1noc(C)c1NC(=O)Nc1cccc2c1O[C@H](CN(C)S(C)(=O)=O)[C@H](C)CN([C@@H](C)CO)C2=O`, the cytotoxicity call was “inactive”. Turning to `C[C@@H]1CN([C@H](C)CO)C(=O)c2cc(NC(=O)Nc3ccc4c(c3)OCO4)ccc2O[C@@H](C)CCCCO[C@@H]1CN(C)Cc1ccc(C(F)(F)F)cc1`, the cytotoxicity call was “inactive”.

Regarding `COc1ccc(NC(=O)N(C)C[C@H]2OCCCC[C@H](C)Oc3ccc(NC(=O)Cc4ccccc4)cc3C(=O)N([C@@H](C)CO)C[C@H]2C)cc1`, the cytotoxicity call was “inactive”. To `CC(C)(C)NC(=O)N1CCC(CN)CC1` belongs “inactive”; to `C[C@H](CO)N1C[C@H](C)[C@H](CN(C)S(=O)(=O)c2ccc(Cl)cc2)OCCCC[C@H](C)Oc2ccc(NS(=O)(=O)c3ccccc3)cc2C1=O`, “active”; to `C[C@@H]1CN([C@@H](C)CO)C(=O)Cc2cc(NC(=O)CCC(F)(F)F)ccc2O[C@@H]1CN(C)Cc1ccc(Cl)c(Cl)c1`, “active”. With `COc1ccc(NC(=O)Nc2ccc3c(c2)CC(=O)N([C@@H](C)CO)C[C@H](C)[C@@H](CN(C)CC2CCCCC2)O3)cc1`, the cytotoxicity call was “inactive”. To `C[C@@H]1CN([C@@H](C)CO)C(=O)Cc2cc(NC(=O)Nc3cccc4ccccc34)ccc2O[C@@H]1CN(C)Cc1ccccc1` belongs “active”. To `COc1ccc2c3c([nH]c2c1)[C@H](CO)N(C[C@]13CCN(CC1)Cc1ccc(cc1)F)C(=O)Nc1ccc(cc1)F` belongs “active”; to `COc1ccc(NC(=O)N[C@@H]2CC[C@H](CCNC(=O)CN3CCOCC3)O[C@@H]2CO)cc1`, “inactive”; to `Cc1noc(C)c1NC(=O)N(C)C[C@@H]1Oc2cc(C#CCN(C)C)ccc2S(=O)(=O)N([C@@H](C)CO)C[C@H]1C`, “inactive”. As to `C[C@@H]1CN([C@H](C)CO)C(=O)c2cc(NC(=O)Nc3ccc4c(c3)OCO4)ccc2O[C@@H]1CN(C)Cc1ccc(-c2ccccc2)cc1`, the cytotoxicity call was “active”. For `CC(C)C(=O)NS(=O)(=O)c1ccc(N)cc1`, the cytotoxicity call was “inactive”. To `C[C@@H]1CN([C@H](C)CO)C(=O)c2cccc(NC(=O)C3CC3)c2O[C@H]1CN(C)S(=O)(=O)c1ccccc1` belongs “inactive”; to `C[C@H](CO)N1C[C@H](C)[C@H](CN(C)Cc2cccc(F)c2)OCc2ccccc2-c2c(n(C)c3ccccc23)C1=O`, “active”. For `C[C@@H]1CN([C@@H](C)CO)C(=O)c2cccc(NC(=O)c3ccc(-c4nccs4)cc3)c2O[C@@H]1CN(C)C(=O)Nc1ccc(C(F)(F)F)cc1` the value was “active”; for `CC(C)NC(=O)Nc1ccc2c(c1)CC(=O)N([C@H](C)CO)C[C@@H](C)[C@H](CN(C)S(=O)(=O)c1ccc(F)cc1)O2`, “inactive”.
